Measured values from the supplement of paper PMC10849652.
Of roughly 8,800 targets only a part is listed; those with a hit were picked by preference. About 0.5% of all pairs of compound and target were hits.

Columns and labels:
Assay in all cases: log2 fold change, soluble protein after heating vs DMSO (PISA); higher = thermal stabilisation; K562 lysate, 10 uM; active = over 0.2 and 3.5 SD of the protein, either way, in both replicates (recomputed)
nilotinib = compound: Cc1cn(-c2cc(NC(=O)c3ccc(C)c(Nc4nccc(-c5cccnc5)n4)c3)cc(C(F)(F)F)c2)cn1 [nilotinib]
How it was run: (§1)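 Quantification was by TMTpro 16plex LC-MS/MS with equalised channel sums, applied to the supernatant after 21,000xg for 90 min. Samples were crude K562 extract at 1 mg/mL protein in PBS pH 7.4 with 1 mM MgCl2, treated with 10 μM compound for 30 min, heated for 3 min across 48°C-58°C, pooled and brought to 0.5% NP-40 at 4°C. Values are log-two fold changes in thermal stability relative to solvent controls, from duplicates.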

[1] = compound: Cc1nc(Nc2n[nH]c3c2CN(C(=O)N[C@H](CN(C)C)c2ccccc2)C3(C)C)c2sccc2n1
How it was run: as §1

dasatinib = compound: Cc1nc(Nc2ncc(C(=O)Nc3c(C)cccc3Cl)s2)cc(N2CCN(CCO)CC2)n1 [dasatinib]
How it was run: as §1

[2] = compound: Cc1ncc(-c2ccnc(Nc3ccc(S(C)(=O)=O)cc3)n2)n1C(C)C
How it was run: as §1

[3] = compound: Cn1cc(-c2ccc3c(c2)CCN3C(=O)Cc2cccc(C(F)(F)F)c2)c2c(N)ncnc21
How it was run: as §1

quisinostat = compound: Cn1cc(CNCC2CCN(c3ncc(C(=O)NO)cn3)CC2)c2ccccc21 [quisinostat]
How it was run: as §1

tipifarnib = compound: Cn1cncc1[C@@](N)(c1ccc(Cl)cc1)c1ccc2c(c1)c(-c1cccc(Cl)c1)cc(=O)n2C [tipifarnib]
How it was run: as §1

[4] = compound: NC(=O)Nc1cc(-c2cccc(F)c2)sc1C(=O)N[C@H]1CCCNC1
How it was run: as §1

[5] = compound: NC(=O)c1cnc(N[C@@H]2CCCC[C@@H]2N)nc1Nc1cccc(-n2nccn2)c1
How it was run: as §1

[6] = compound: NC1(c2ccc(-c3nc4ccn5c(=O)[nH]nc5c4cc3-c3ccccc3)cc2)CCC1
How it was run: as §1

[7] = compound: NCC(=O)Nc1ccc(-n2nc(C(F)(F)F)cc2-c2ccc3c(ccc4ccccc43)c2)cc1
How it was run: as §1

vorinostat = compound: O=C(CCCCCCC(=O)Nc1ccccc1)NO [vorinostat]
How it was run: as §1

silmitasertib = compound: O=C(O)c1ccc2c(c1)nc(Nc1cccc(Cl)c1)c1ccncc12 [silmitasertib]
How it was run: as §1

[8] = compound: O=C1NC(=O)C(c2cnc3ccccn23)=C1c1cn2c3c(cc(F)cc13)CN(C(=O)N1CCCCC1)CC2
How it was run: as §1

entospletinib = compound: c1cn2cc(-c3ccc4cn[nH]c4c3)nc(Nc3ccc(N4CCOCC4)cc3)c2n1 [entospletinib]
How it was run: as §1

Measured: log2 fold change

UBE2H (UniProt P62256)
inactive: nilotinib -0.021 | [1] -0.041 | dasatinib 0.046 | [2] 0.02 | [3] 0.021 | quisinostat -0.015 | tipifarnib -0.049 | [4] 0.014 | [5] 0.005 | [6] -0.041 | [7] 0.023 | vorinostat 0.093 | silmitasertib -0.003 | [8] -0.003 | entospletinib -0.012

TTMP isoform 3 (UniProt Q5BVD1)
inactive: nilotinib 0.118 | [1] -0.023 | dasatinib -0.079 | [2] -0.022 | [3] -0.046 | quisinostat -0.475 | tipifarnib -0.089 | [4] 0.048 | [5] 0.116 | [6] -0.113 | [7] 0.253 | vorinostat 0.191 | silmitasertib -0.074 | [8] 0.167 | entospletinib -0.032

TUBA1B (UniProt P68363)
UniProt P68363, sequence (P68363 whole entry, looked up): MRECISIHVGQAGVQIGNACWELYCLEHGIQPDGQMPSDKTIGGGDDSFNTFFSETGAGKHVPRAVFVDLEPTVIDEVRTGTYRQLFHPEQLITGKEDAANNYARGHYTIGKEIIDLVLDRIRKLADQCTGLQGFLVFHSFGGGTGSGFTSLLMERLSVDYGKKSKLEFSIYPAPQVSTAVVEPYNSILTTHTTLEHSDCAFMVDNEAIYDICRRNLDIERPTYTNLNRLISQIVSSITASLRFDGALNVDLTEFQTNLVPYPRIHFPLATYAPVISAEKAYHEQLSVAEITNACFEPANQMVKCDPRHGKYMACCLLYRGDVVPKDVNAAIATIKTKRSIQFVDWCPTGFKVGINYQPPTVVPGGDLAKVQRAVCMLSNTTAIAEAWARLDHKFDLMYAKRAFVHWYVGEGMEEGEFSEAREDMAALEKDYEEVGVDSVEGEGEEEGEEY
inactive: nilotinib -0.043 | [1] -0.009 | dasatinib -0.051 | [2] -0.036 | [3] 0.01 | quisinostat -0.021 | tipifarnib 0.002 | [4] 0.041 | [5] 0.002 | [6] -0.013 | [7] -0.005 | silmitasertib 0.018 | [8] 0.026 | entospletinib 0.01
active: vorinostat -0.66

TUBGCP4 (UniProt Q9UGJ1)
UniProt Q9UGJ1, sequence (Q9UGJ1 whole entry, looked up): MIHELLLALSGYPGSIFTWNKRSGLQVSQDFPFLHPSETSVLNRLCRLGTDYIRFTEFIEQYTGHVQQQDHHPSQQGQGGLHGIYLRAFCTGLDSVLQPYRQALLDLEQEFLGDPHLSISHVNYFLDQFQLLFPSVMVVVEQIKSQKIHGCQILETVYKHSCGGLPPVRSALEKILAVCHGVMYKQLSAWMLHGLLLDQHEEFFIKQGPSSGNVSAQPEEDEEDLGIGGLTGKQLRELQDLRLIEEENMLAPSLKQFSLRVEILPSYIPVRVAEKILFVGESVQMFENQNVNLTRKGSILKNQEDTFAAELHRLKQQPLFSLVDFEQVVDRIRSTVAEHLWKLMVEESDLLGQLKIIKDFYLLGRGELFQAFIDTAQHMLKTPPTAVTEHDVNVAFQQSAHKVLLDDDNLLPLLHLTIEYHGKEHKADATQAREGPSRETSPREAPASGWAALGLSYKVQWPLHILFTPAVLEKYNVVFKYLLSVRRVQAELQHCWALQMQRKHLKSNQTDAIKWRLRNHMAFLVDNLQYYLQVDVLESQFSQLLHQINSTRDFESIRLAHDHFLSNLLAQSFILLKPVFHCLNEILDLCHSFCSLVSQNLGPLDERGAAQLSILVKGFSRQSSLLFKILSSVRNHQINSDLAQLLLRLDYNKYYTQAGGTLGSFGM
active: vorinostat -0.219
inactive: nilotinib -0.028 | [1] 0.008 | dasatinib -0.046 | [2] 0.001 | [3] 0.018 | quisinostat -0.027 | tipifarnib 0.008 | [4] 0.069 | [5] 0.034 | [6] 0.01 | [7] -0.11 | silmitasertib 0.003 | [8] 0.02 | entospletinib 0.038

TNIK isoform 4 (UniProt Q9UKE5)
UniProt Q9UKE5, sequence (Q9UKE5 whole entry, looked up): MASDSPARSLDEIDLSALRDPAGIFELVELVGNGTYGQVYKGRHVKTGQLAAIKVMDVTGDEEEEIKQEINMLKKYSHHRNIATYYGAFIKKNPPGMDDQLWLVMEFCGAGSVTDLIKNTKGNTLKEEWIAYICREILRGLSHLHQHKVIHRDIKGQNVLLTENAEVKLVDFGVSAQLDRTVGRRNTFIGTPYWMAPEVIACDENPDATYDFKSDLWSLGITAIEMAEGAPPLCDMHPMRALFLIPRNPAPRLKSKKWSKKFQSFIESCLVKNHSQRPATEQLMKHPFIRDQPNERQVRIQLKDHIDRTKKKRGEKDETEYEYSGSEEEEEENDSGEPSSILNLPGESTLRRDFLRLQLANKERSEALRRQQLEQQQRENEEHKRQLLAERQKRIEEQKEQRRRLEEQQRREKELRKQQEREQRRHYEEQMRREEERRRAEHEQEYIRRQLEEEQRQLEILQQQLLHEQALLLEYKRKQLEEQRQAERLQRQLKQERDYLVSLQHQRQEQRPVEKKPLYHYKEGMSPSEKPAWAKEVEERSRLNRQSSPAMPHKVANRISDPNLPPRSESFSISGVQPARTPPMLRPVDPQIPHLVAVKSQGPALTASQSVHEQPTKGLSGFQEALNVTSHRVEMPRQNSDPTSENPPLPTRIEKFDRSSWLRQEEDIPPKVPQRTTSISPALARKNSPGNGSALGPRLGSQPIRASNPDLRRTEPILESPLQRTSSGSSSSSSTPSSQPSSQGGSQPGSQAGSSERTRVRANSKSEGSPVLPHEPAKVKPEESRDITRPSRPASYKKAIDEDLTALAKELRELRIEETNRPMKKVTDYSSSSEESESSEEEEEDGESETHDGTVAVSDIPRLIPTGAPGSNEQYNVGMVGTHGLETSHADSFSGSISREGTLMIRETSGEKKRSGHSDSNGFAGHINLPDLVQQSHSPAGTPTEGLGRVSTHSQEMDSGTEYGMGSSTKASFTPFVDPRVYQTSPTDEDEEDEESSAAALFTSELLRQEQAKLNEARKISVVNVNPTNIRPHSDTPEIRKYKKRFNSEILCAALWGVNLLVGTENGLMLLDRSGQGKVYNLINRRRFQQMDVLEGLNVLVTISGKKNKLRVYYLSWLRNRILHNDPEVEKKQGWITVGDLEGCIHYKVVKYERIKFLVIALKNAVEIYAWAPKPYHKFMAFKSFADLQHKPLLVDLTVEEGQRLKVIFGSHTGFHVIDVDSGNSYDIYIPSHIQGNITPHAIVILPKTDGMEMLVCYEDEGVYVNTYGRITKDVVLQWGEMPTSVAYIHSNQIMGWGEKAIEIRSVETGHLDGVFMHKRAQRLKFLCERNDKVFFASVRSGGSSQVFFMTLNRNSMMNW
active: [4] 0.483
inactive: nilotinib -0.019 | [1] 0.087 | dasatinib 0.203 | [2] 0.11 | [3] -0.011 | quisinostat -0.198 | tipifarnib -0.022 | [5] 0.08 | [6] -0.021 | [7] -0.019 | vorinostat -0.135 | silmitasertib 0.004 | [8] -0.114 | entospletinib 0.208

TPM1 (UniProt H7BYY1)
inactive: nilotinib 0.014 | [1] -0.111 | dasatinib -0.023 | [2] 0.028 | [3] 0.02 | quisinostat 0.101 | tipifarnib 0.059 | [4] -0.017 | [5] 0.013 | [6] 0.033 | [7] 0.057 | vorinostat 0.136 | silmitasertib -0.024 | [8] -0.049 | entospletinib 0.008

TIMM44 (UniProt O43615)
inactive: nilotinib 0.082 | [1] -0.011 | dasatinib -0.087 | [2] 0.023 | [3] -0.028 | quisinostat 0.003 | tipifarnib -0.108 | [4] -0.058 | [5] 0 | [6] -0.031 | [7] 0.045 | silmitasertib 0.015 | [8] 0.029 | entospletinib -0.026
active: vorinostat 0.245

TROAP (UniProt Q12815)
inactive: nilotinib -0.041 | [1] 0.023 | dasatinib -0.071 | [2] 0.037 | [3] 0.043 | quisinostat -0.096 | tipifarnib -0.005 | [4] 0.007 | [5] 0.031 | [6] -0.018 | [7] 0.003 | silmitasertib 0.003 | [8] 0.014 | entospletinib -0.057
active: vorinostat -0.382

TRMT12 (UniProt Q53H54)
UniProt Q53H54, sequence (Q53H54 whole entry, looked up): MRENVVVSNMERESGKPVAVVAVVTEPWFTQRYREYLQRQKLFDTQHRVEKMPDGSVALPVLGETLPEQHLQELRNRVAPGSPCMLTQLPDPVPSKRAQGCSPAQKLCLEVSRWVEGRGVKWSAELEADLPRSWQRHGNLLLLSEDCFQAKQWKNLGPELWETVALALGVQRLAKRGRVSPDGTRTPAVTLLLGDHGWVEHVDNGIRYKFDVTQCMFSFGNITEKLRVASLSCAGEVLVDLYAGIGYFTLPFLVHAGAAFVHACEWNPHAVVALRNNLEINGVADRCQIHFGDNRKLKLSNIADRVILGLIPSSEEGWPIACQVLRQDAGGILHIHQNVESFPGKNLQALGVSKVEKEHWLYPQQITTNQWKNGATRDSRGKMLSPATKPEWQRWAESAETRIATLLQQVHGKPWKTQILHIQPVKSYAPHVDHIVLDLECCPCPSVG
active: vorinostat -0.35
inactive: nilotinib -0.02 | [1] -0.005 | dasatinib -0.032 | [2] 0.062 | [3] -0.017 | quisinostat -0.074 | tipifarnib -0.007 | [4] 0.117 | [5] -0.009 | [6] 0.004 | [7] 0.045 | silmitasertib -0.039 | [8] -0.043 | entospletinib -0.125

TTC12 isoform 2 (UniProt Q9H892)
UniProt Q9H892, sequence (Q9H892 whole entry, looked up): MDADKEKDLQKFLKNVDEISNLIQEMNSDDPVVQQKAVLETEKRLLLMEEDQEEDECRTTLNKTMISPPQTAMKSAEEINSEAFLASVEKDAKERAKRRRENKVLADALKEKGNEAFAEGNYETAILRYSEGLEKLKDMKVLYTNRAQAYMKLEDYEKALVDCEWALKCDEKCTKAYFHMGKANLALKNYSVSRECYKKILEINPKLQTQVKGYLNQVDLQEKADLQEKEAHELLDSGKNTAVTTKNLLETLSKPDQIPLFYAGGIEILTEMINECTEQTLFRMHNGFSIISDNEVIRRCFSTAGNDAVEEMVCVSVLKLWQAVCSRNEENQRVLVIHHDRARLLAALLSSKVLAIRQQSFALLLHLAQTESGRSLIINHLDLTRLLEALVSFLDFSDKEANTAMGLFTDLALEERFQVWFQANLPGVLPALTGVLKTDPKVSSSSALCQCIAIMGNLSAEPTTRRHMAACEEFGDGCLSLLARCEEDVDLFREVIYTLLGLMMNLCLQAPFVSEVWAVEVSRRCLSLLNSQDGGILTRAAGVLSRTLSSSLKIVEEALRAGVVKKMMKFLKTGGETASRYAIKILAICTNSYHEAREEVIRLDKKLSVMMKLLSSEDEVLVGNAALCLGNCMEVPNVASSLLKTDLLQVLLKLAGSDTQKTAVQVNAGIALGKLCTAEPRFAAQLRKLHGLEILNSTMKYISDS
inactive: nilotinib -0.128 | [1] -0.073 | dasatinib -0.143 | [2] 0.018 | [3] 0.004 | quisinostat 0.033 | tipifarnib 0.075 | [4] 0.007 | [5] -0.041 | [6] -0.073 | [7] -0.01 | vorinostat -0.163 | silmitasertib 0.078 | [8] -0.058 | entospletinib -0.03

TIAL1 isoform 2 (UniProt Q01085)
UniProt Q01085, sequence (Q01085 whole entry, looked up): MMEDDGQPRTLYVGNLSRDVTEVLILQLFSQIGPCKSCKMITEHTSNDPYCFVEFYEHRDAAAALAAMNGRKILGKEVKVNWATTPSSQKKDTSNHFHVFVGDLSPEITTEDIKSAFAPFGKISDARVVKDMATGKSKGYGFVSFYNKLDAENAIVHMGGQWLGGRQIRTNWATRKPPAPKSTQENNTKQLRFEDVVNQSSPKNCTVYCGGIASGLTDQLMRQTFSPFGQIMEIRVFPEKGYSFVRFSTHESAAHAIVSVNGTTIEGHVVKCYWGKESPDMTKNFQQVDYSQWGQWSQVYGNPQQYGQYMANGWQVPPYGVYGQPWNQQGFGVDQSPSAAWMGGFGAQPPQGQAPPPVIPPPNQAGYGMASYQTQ
active: nilotinib -0.603
inactive: [1] -0.013 | dasatinib 0.025 | [2] -0.015 | [3] 0.028 | quisinostat 0.039 | tipifarnib -0.037 | [4] -0.016 | [5] 0.004 | [6] 0.033 | [7] -0.001 | vorinostat 0.041 | silmitasertib 0.023 | [8] -0.049 | entospletinib 0.028

TLK2 isoform 2 (UniProt Q86UE8)
inactive: nilotinib -0.008 | [1] 0.243 | dasatinib -0.004 | [2] 0.162 | [3] 0.007 | quisinostat -0.099 | tipifarnib 0.005 | [4] 0.073 | [5] 0.048 | [6] -0.035 | [7] 0.019 | vorinostat -0.24 | silmitasertib 0.057 | [8] 0.118 | entospletinib -0.135

UFM1 (UniProt P61960)
UniProt P61960, sequence (P61960 whole entry, looked up): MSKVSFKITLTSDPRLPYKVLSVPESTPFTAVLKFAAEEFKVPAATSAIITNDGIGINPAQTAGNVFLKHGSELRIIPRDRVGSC
inactive: nilotinib 0.042 | [1] 0 | dasatinib -0.037 | [2] 0.107 | [3] -0.032 | quisinostat 0.321 | tipifarnib 0.088 | [4] -0.116 | [5] -0.063 | [6] 0.043 | [7] -0.247 | vorinostat 0.036 | silmitasertib -0.074 | [8] -0.109 | entospletinib -0.011

UBL4A (UniProt P11441)
inactive: nilotinib -0.005 | [1] -0.013 | dasatinib 0.052 | [2] -0.037 | [3] 0.036 | quisinostat 0.157 | tipifarnib -0.024 | [4] 0.02 | [5] 0.007 | [6] 0.016 | [7] -0.036 | vorinostat -0.016 | silmitasertib 0.04 | [8] 0.007 | entospletinib -0.011

TTF2 (UniProt Q9UNY4)
active: vorinostat -0.317
inactive: nilotinib -0.008 | [1] -0.062 | dasatinib -0.012 | [2] -0.023 | [3] 0.018 | quisinostat -0.042 | tipifarnib 0.004 | [4] 0.02 | [5] 0.019 | [6] -0.067 | [7] 0.02 | silmitasertib 0.008 | [8] -0.032 | entospletinib -0.074

TYW3 (UniProt Q6IPR3)
UniProt Q6IPR3, sequence (Q6IPR3 whole entry, looked up): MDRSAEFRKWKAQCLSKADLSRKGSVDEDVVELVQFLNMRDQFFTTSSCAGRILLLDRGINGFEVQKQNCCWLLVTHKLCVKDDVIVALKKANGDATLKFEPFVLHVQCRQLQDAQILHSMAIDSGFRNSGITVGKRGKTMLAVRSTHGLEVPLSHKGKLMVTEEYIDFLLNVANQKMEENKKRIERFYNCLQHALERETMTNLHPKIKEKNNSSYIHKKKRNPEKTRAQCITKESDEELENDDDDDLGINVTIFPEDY
active: vorinostat -0.694
inactive: nilotinib -0.033 | [1] 0.017 | dasatinib -0.006 | [2] 0.035 | [3] 0.027 | quisinostat -0.126 | tipifarnib -0.018 | [4] -0.014 | [5] 0.046 | [6] 0.017 | [7] 0.036 | silmitasertib 0 | [8] -0.042 | entospletinib -0.001

TBRG4 (UniProt Q969Z0)
UniProt Q969Z0, sequence (Q969Z0 whole entry, looked up): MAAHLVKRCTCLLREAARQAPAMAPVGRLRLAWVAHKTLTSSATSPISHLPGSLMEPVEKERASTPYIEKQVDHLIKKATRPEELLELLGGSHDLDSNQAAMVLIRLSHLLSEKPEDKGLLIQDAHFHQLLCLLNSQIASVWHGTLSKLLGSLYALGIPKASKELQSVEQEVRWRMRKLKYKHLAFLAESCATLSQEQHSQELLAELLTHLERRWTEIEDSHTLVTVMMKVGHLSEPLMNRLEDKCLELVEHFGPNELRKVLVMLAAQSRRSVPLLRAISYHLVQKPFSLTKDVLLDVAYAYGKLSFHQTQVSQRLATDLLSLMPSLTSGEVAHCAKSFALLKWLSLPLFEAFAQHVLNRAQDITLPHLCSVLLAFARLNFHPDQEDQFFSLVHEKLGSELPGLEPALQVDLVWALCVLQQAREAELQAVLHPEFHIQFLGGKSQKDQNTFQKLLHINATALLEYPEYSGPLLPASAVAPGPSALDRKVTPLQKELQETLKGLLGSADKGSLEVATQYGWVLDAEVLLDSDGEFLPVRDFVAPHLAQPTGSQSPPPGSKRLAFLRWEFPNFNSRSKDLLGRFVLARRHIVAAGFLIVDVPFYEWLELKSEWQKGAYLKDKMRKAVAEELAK
inactive: nilotinib -0.016 | [1] -0.03 | dasatinib -0.035 | [2] 0.007 | [3] 0.059 | quisinostat 0.004 | tipifarnib -0.006 | [4] 0.038 | [5] 0.022 | [6] 0.019 | [7] 0.017 | vorinostat -0.238 | silmitasertib 0.034 | [8] 0.008 | entospletinib 0.042

TUBB (UniProt P07437)
inactive: nilotinib 0.067 | [1] 0.016 | dasatinib -0.043 | [2] -0.001 | [3] -0.011 | quisinostat 0.004 | tipifarnib 0.022 | [4] 0.048 | [5] -0.022 | [6] -0.003 | [7] 0.025 | silmitasertib 0.009 | [8] 0.032 | entospletinib -0.018
active: vorinostat -0.529

TRIP12 isoform 2 (UniProt Q14669)
active: vorinostat -0.266
inactive: nilotinib -0.019 | [1] 0.011 | dasatinib 0.003 | [2] 0.001 | [3] 0.039 | quisinostat -0.065 | tipifarnib -0.017 | [4] 0.057 | [5] 0.016 | [6] 0.003 | [7] -0.057 | silmitasertib 0.03 | [8] 0.005 | entospletinib -0.002

TTC37 (UniProt Q6PGP7)
active: quisinostat -0.408
inactive: nilotinib 0.03 | [1] -0.001 | dasatinib -0.163 | [2] 0.013 | [3] -0.085 | tipifarnib -0.012 | [4] 0.065 | [5] 0.005 | [6] -0.087 | [7] 0.136 | vorinostat 0.153 | silmitasertib 0.03 | [8] 0.046

TRAPPC12 (UniProt Q8WVT3)
inactive: nilotinib -0.007 | [1] 0.025 | dasatinib 0.024 | [2] -0.05 | [3] 0.038 | quisinostat 0.003 | tipifarnib 0.039 | [4] -0.018 | [5] -0.007 | [6] 0.013 | [7] 0.032 | silmitasertib 0.005 | [8] 0.043 | entospletinib -0.001
active: vorinostat -0.258
